# PubChem BioAssay (NCI)
# About 79,000 compounds went through this panel and 15% of them were active in at least one assay; those are over-represented in the sample as a whole. Calls of active or inactive are those of the source. No stated cut-off is given here; in the data, active means growth inhibition above about 70%; inactive means the rest.
# Assay: NCI Yeast Anticancer Drug Screen. Data for the mec2-1 strain (AID 157)
# Conditions: S. cerevisiae mec2-1 strain, at 50.0 µM, hits give high values
# Description: Growth inhibition of yeast strains with defined genetic alterations is measured as a screen for potential anti-cancer activity. Selected strains with alterations in DNA damage repair or cell cycle control were exposed to compounds and growth inhibition was measured relative to vehicle treated controls. The strain used in this assay is mec2-1
row,Structure (SMILES),growth inhibition
1,CC(CC(=O)c1ccccc1)c1ccccc1 (stereo not given),-18.4% (inactive)
2,CCCCOC(=O)c1ccc(C(C)C)cc1,6.85% (inactive)
3,CC1C(=O)c2ccccc2CC1C(=O)O (stereo not given),-15.6% (inactive)
4,Cc1cc(C)cc(NCCC#N)c1,-32.5% (inactive)
5,Cc1ccc(Cl)cc1NC(=O)N(C)CCO,7.65% (inactive)
6,CCOc1ccc(/C=N/N=C(N)N)cc1OCC,-18% (inactive)
7,O=C(NCc1ccco1)Nc1c(Cl)cc(Cl)cc1Cl,-26.1% (inactive)
8,O=C(O)c1ccccc1NCc1ccco1,-40.9% (inactive)
9,N/N=C(/Cc1ccccc1)NNC(N)=S,-13.7% (inactive)
10,CCCCC/C=N/Nc1nc(C)cc(=O)[nH]1,-5.6% (inactive)
11,CC(=O)CC(=O)N(C)C,-0.6% (inactive)
12,O=C(CCl)Nc1ccc2c(c1)C(=O)c1ccc(NC(=O)CCl)cc1C2=O,-4.85% (inactive)
13,CCC/C=C(/C(C)=O)C(=O)OCC,-4.6% (inactive)
14,O=C1OC(c2ccc(F)cc2)CC1CN1CCOCC1 (stereo not given),12.6% (inactive)
15,O=S(=O)(Cc1ccccc1)c1ccccc1,1.1% (inactive)
16,CCOc1ccc(I)cc1,11.8% (inactive)
17,c1ncc2[nH]cnc2n1,-4.1% (inactive)
18,Cc1cccc(CO)c1,-28.6% (inactive)
19,Cc1cc(O)ccc1O,25.1% (inactive)
20,Nc1ccc(N=Nc2ccc(O)cc2)c(N)n1,-20.1% (inactive)

row,Structure (SMILES),growth inhibition
1,CC(=O)OCC1OC(OC2=C(CC=C(C)C)C(=O)c3ccccc3C2=O)C(OC(C)=O)C(OC(C)=O)C1OC(C)=O (stereo not given),3.85% (inactive)
2,C[N+](C)=c1ccc2nc3c(cc(Nc4ccccc4)c4ccccc43)oc-2c1,49.6% (inactive)
3,Oc1ccc(N=Nc2ccc(Br)cc2)c(O)c1,31.3% (inactive)
4,COc1ccccc1C1OC2=Nc3cc(C)c(C)cc3NC2C1=O (stereo not given),-9.95% (inactive)
5,COc1ccc(-c2cc(-c3cc(-c4ccc(OC)cc4)nc(N)n3)nc(N)n2)cc1,4.45% (inactive)
6,CC(=O)OCCC(C)CCC=C(C)C (stereo not given),19.1% (inactive)
7,NC(C(=O)O)c1ccc([N+](=O)[O-])cc1 (stereo not given),-14.1% (inactive)
8,Cc1ccc(Cl)cc1N1C(=O)CC(Sc2ccccc2N)C1=O (stereo not given),-2.8% (inactive)
9,CCCCC1C(=O)N(c2ccccc2)N(c2ccccc2)C1=O,-10.6% (inactive)
10,CN1C(=O)CN2CCc3ccccc3C2c2cc(Cl)ccc21 (stereo not given),26.4% (inactive)
11,CC(=O)c1cc2c(cc1F)C(C)(C)CCC2(C)C,-30.4% (inactive)
12,O=C1N(C[P+](c2ccccc2)(c2ccccc2)c2ccccc2)CCCN1C[P+](c1ccccc1)(c1ccccc1)c1ccccc1,7.4% (inactive)
13,C=CC(O)CCC (stereo not given),-41% (inactive)
14,COC(=O)c1ccccc1Br,7.8% (inactive)
15,O=C(O)c1ccnc(Br)c1,-0.05% (inactive)
16,N#CCCN(CCCN1CCOCC1)CN1C(=O)c2ccccc2C1=O,9.15% (inactive)
17,CCOC(=O)/C(C#N)=C/c1cccc(C)c1,22.8% (inactive)
18,CSC[C@H](NC(=O)COc1cccc2cnccc12)C(=O)NC(Cc1ccccc1)C(O)C(=O)N1CSC[C@H]1C(=O)NC(C)(C)C (stereo not given in full),-17.2% (inactive)
19,CCCCC(CC)COC(C)=O (stereo not given),-13.5% (inactive)
20,Cc1ccc(C(=O)c2ccccc2)c(C)c1,-1.75% (inactive)
